Source: PubChem BioAssay (Tox21)
Results filed as inconclusive are left out. Calls of active or inactive are those of the source. Calls come from the whole dose curve; as a rule, active = well fitted curve in the direction sought with a large enough effect in the repeat runs; inconclusive = weak or mixed curves; inactive = no such curve, though single readings can be large; an effect the other way counts as inactive or inconclusive.

What was measured:
[1] = Human pregnane X receptor (PXR) small molecule agonists, qHTS cell viability counter screen (AID 1346977); note: nearly all actives have a fitted effect of over 50% in size; note: potency is the fitted concentration of half-maximal effect
Procedure, shortened: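 PXR-Luc HepG2 cells in medium with 5% charcoal-stripped FBS were pre-incubated 5hr, then exposed to compounds for 24hr at 37C. Viability was read in the same wells by CellTiter-Fluor fluorescence, reagent added after 23hr with a 1hr incubation.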

[2] = Caspase-3/7 induction in CHO-K1 cells by small molecules, qHTS cell viability counter screen (AID 1346979); note: nearly all actives have a fitted effect of over 35% in size; note: potency is the fitted concentration of half-maximal effect
Procedure, shortened: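 Wild-type CHO-K1 cells were seeded at 1,500 per well, rested 5hr at 37 C, then exposed to compounds in DMSO. After 16hr, CellTiter-Fluor reagent was added and fluorescence read 1hr later as the viability measure.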

[3] = Caspase-3/7 induction in CHO-K1 cells by small molecules, qHTS assay (AID 1346980); note: nearly all actives have a fitted effect of over 15% in size
Procedure, shortened: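 Luminescent Caspase-Glo 3/7 read (30min, room temperature) quantified apoptosis induction. Cells were wild-type CHO-K1, treated with compound for 17hr at 37 C and 5% CO2.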

[4] = target: Cytochrome P450 2C19 (Homo sapiens) (UniProt P33261); experiment: Cytochrome P450 Family 2 Subfamily C Member 19 (CYP2C19) small molecule antagonists: luciferase reporter qHTS assay (AID 1671197); note: nearly all actives have a fitted effect of over 65% in size; note: potency is the fitted concentration of half-maximal effect
Procedure, shortened: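 Quantitative high-throughput screen of the Tox21 library using CYP2C19 with proluciferin substrate. Reaction: NADPH regeneration, 37C, 1 h, after 10 min compound preincubation at room temperature. Readout: luminescence.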

[5] = target: Cytochrome P450 2C9 (Homo sapiens) (UniProt P11712); experiment: Cytochrome P450 Family 2 Subfamily C Member 9 (CYP2C9) small molecule antagonists: luciferase reporter qHTS assay (AID 1671198); note: nearly all actives have a fitted effect of over 50% in size; note: potency is the fitted concentration of half-maximal effect
Procedure, shortened: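 Enzyme-substrate mix preincubated with compound 10 min at room temperature; reaction started with NADPH regeneration solution, 1 h 37C. Luminescent luciferin product read after 20 min detection reagent.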

[6] = target: Voltage-gated inwardly rectifying potassium channel KCNH2 (Homo sapiens) (UniProt Q12809); experiment: Human Ether-a-go-go-Related Gene (hERG) channel small molecule antagonists: fluorescence cell-based qHTS assay (AID 1671200); note: nearly all actives have a fitted effect of over 50% in size; note: potency is the fitted concentration of half-maximal effect
Procedure, shortened: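 U2OS cells expressing the channel were plated at 1000 cells/well, incubated overnight at 37 C, then loaded with FluxOR II thallium-sensitive dye for 1 h at room temperature in the dark, with a further 10 min at room temperature before stimulation.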

[7] = target: Cytochrome P450 3A4 (Homo sapiens) (UniProt P08684); experiment: Cytochrome P450 Family 3 Subfamily A Member 4 (CYP3A4) small molecule antagonists: luciferase reporter qHTS assay (AID 1671201); note: nearly all actives have a fitted effect of over 50% in size; note: potency is the fitted concentration of half-maximal effect
Procedure, shortened: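 P450-Glo CYP3A4 system with proluciferin substrate; compounds preincubated 10 min RT with enzyme-substrate mix, then NADPH regeneration added for 1 h RT. Detection reagent 20 min, luminescence read as relative luminescence units.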

[8] = Caspase-3/7 induction in HepG2 cells by small molecules, qHTS assay (AID 1346978); note: nearly all actives have a fitted effect of over 15% in size
Procedure, shortened: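 Caspase-3/7 induction was measured by Caspase-Glo 3/7 luminescence (30 min, room temperature) after a 17 hr compound exposure of wild-type HepG2 cells seeded at 2,000 per well and pre-incubated 5 hr.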

[9] = Caspase-3/7 induction in HepG2 cells by small molecules, qHTS cell viability counter screen (AID 1346981); note: nearly all actives have a fitted effect of over 30% in size; note: potency is the fitted concentration of half-maximal effect
Procedure, shortened: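 Wild-type HepG2 cells, 2,000/well, settled 5 hr at 37 C, 5% CO2 before compound addition. Viability read by CellTiter-Fluor fluorescence, reagent added after 16 hr compound exposure, then 1 hr at 37C, in the same wells as the caspase read.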

[10] = target: Nuclear receptor subfamily 1 group I member 2 (Homo sapiens) (UniProt O75469); experiment: Human pregnane X receptor (PXR) small molecule agonists, qHTS assay (AID 1346982); note: nearly all actives have a fitted effect of over 35% in size; note: potency is the fitted concentration of half-maximal effect
Procedure, shortened: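 PXR-Luc HepG2 reporter cells (CYP3A4-driven luciferase) in 5% charcoal-stripped FBS medium, plated 5 h before compound addition, then treated 24 h at 37C. Luciferase read by ONE-Glo luminescence after 30 min at room temperature.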

[11] = target: Cytochrome P450 2D6 (Homo sapiens) (UniProt P10635); experiment: Cytochrome P450 Family 2 Subfamily D Member 6 (CYP2D6) small molecule antagonists: luciferase reporter qHTS assay (AID 1671196); note: nearly all actives have a fitted effect of over 50% in size; note: potency is the fitted concentration of half-maximal effect
Procedure, shortened: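 Cell-free P450-Glo system: CYP2D6 with proluciferin substrate was pre-incubated with compound for 10 min, then reacted with NADPH regeneration for 1 h at room temperature. Luciferin product was detected after 20 min, and data were reported as relative luminescence units.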

[12] = target: Cytochrome P450 1A2 (Homo sapiens) (UniProt P05177); experiment: Cytochrome P450 Family 1 Subfamily A Member 2 (CYP1A2) small molecule antagonists: luciferase reporter qHTS assay (AID 1671199); note: nearly all actives have a fitted effect of over 50% in size; note: potency is the fitted concentration of half-maximal effect
Procedure, shortened: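 P450-Glo CYP1A2 enzyme–proluciferin substrate mix with compound 10 min at room temperature, then NADPH regeneration 1 h at room temperature. Luciferin detection reagent added, luminescence read after 20 min; furafylline positive control.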

[13] = target: Nuclear receptor subfamily 1 group I member 2 (Rattus norvegicus) (UniProt Q9R1A7); experiment: Rat pregnane X receptor (rPXR) activation by small molecules, qHTS assay (AID 1346983); conditions: rPXR luciferase reporter cells, One-Glo luminescence, 24 h; max activation: hits give high values; note: nearly all actives have a fitted effect of over 20% in size
Procedure, shortened: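 Luminescent readout (One-Glo luciferase, 30 min room temperature) followed 24 hr compound treatment at 37 C of rPXR cells plated 2,000 per well and preincubated 5hr; qHTS format with compounds delivered in DMSO.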

[14] = target: Nuclear receptor subfamily 1 group I member 2 (Homo sapiens) (UniProt O75469); experiment: CYP3A4 induction through human pregnane X receptor (PXR) by small molecules, qHTS assay (AID 1346984); note: nearly all actives have a fitted effect of over 40% in size
Procedure, shortened: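 DPX-2 HepG2 cells carrying a PXR response element and CYP3A4-promoter luciferase construct, treated with compounds 24 hr at 37C. Then P450-Glo CYP3A4 Luciferin-IPA substrate (3uM final) for 3 hr at 37C, One-Glo added, luminescence read.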

[15] = target: Nuclear receptor subfamily 1 group I member 2 (Homo sapiens) (UniProt O75469); experiment: Human pregnane X receptor (PXR) activation by small molecules, qHTS assay (AID 1346985); note: nearly all actives have a fitted effect of over 40% in size
Procedure, shortened: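 DPX-2 cells (HepG2 co-transfected with a PXR response element and a CYP3A4-promoter luciferase construct) were seeded at 2,000 per well, rested 5 hr at 37C, then exposed to DMSO-dissolved compounds for 24 hr. Activation was read as luciferase luminescence.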
% is set by controls: 0 for no effect and ±100 for the full control effect.

Sequence of Nuclear receptor subfamily 1 group I member 2 (Rattus norvegicus) (Q9R1A7 whole entry, looked up): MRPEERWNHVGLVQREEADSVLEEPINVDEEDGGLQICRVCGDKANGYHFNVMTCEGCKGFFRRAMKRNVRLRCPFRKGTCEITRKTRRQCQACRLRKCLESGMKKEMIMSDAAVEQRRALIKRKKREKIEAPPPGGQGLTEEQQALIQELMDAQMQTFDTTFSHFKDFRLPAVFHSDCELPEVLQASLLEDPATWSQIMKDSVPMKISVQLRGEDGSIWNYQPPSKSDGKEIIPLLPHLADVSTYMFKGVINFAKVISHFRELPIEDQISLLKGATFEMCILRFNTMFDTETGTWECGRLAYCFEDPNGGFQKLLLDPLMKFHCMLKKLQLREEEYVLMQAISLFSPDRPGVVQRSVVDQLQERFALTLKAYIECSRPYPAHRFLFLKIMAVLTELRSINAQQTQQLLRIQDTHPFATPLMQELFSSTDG
Sequence of Voltage-gated inwardly rectifying potassium channel KCNH2 (Homo sapiens) (Q12809 whole entry, looked up): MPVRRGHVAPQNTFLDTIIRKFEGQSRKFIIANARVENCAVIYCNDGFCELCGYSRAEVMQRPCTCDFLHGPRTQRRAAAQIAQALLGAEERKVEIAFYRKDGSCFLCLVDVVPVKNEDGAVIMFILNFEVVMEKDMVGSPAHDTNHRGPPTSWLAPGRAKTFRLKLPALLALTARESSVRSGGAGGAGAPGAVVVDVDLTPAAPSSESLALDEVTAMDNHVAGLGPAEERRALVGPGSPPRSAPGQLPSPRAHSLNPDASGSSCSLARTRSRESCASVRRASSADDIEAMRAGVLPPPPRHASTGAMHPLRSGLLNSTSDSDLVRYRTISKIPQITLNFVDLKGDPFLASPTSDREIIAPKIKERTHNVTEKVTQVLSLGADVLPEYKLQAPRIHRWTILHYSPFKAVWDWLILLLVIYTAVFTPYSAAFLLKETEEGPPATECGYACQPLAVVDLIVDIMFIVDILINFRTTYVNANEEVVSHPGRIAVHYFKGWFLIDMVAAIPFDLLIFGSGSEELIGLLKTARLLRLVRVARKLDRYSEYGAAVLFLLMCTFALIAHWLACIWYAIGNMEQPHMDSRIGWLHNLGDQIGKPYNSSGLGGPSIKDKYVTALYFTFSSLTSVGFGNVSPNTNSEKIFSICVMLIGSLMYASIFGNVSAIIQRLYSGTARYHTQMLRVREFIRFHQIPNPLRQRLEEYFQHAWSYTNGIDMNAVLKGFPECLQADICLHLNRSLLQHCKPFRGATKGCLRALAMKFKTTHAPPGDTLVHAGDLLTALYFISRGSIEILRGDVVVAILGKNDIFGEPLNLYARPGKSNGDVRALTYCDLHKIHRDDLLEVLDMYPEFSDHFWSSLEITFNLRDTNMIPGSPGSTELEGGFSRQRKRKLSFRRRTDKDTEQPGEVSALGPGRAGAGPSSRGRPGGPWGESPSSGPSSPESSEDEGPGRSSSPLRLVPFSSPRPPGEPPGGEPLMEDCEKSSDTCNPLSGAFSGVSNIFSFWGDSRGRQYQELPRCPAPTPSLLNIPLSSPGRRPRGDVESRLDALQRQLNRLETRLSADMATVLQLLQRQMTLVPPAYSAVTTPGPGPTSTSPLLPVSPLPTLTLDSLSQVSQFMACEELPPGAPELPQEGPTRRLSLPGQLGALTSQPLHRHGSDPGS
Sequence of Cytochrome P450 2C9 (Homo sapiens) (P11712 whole entry, looked up): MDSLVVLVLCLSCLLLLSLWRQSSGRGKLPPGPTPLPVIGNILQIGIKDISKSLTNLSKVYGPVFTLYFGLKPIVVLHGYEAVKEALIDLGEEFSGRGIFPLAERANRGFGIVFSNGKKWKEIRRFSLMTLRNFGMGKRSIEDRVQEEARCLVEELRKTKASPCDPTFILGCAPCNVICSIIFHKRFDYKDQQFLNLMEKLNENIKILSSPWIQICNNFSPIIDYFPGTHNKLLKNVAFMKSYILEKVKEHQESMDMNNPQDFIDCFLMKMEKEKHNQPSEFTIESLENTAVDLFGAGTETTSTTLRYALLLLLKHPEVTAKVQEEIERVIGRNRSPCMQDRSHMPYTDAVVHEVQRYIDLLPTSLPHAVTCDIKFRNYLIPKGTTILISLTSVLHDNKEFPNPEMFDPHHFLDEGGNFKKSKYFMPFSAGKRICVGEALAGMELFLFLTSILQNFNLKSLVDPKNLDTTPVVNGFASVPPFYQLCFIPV
Sequence of Cytochrome P450 2C19 (Homo sapiens) (P33261 whole entry, looked up): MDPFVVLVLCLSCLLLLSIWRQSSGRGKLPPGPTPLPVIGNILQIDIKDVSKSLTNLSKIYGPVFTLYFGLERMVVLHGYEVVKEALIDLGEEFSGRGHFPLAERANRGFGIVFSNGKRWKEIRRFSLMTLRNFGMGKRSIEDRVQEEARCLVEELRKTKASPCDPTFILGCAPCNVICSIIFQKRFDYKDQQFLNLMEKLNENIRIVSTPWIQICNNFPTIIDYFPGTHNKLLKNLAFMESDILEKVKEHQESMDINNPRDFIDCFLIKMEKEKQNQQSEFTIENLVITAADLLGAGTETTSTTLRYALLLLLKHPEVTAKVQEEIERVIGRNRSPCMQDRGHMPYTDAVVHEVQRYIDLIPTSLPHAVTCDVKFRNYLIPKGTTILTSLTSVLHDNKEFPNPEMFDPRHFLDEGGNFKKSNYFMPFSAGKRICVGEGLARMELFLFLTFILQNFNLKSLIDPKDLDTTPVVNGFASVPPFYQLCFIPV
Sequence of Nuclear receptor subfamily 1 group I member 2 (Homo sapiens) (O75469 whole entry, looked up): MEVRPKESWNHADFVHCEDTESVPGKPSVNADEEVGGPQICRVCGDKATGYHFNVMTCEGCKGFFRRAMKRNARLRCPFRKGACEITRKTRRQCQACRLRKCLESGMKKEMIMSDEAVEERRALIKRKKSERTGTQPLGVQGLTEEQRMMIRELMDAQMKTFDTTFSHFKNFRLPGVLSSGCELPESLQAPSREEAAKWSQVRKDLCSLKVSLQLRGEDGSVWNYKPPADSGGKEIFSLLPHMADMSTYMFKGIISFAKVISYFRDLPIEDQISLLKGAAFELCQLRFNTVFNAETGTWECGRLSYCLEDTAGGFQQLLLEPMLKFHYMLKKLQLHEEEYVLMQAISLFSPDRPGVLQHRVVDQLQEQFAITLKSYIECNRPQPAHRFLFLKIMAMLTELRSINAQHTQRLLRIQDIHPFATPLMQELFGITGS
Sequence of Cytochrome P450 2D6 (Homo sapiens) (P10635 whole entry, looked up): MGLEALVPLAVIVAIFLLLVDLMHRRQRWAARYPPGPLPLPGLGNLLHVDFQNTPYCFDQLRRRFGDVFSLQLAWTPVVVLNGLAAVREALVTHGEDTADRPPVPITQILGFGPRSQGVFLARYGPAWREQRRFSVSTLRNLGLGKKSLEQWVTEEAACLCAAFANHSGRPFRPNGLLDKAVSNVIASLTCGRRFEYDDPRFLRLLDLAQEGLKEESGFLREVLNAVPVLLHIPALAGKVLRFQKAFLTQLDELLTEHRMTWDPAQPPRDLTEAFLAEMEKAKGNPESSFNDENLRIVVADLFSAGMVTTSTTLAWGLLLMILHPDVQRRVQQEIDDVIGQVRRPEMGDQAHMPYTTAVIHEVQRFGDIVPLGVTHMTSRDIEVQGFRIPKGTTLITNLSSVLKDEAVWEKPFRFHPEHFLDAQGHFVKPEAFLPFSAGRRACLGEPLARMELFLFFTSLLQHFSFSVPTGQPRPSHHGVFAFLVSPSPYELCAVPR
Sequence of Cytochrome P450 1A2 (Homo sapiens) (P05177 whole entry, looked up): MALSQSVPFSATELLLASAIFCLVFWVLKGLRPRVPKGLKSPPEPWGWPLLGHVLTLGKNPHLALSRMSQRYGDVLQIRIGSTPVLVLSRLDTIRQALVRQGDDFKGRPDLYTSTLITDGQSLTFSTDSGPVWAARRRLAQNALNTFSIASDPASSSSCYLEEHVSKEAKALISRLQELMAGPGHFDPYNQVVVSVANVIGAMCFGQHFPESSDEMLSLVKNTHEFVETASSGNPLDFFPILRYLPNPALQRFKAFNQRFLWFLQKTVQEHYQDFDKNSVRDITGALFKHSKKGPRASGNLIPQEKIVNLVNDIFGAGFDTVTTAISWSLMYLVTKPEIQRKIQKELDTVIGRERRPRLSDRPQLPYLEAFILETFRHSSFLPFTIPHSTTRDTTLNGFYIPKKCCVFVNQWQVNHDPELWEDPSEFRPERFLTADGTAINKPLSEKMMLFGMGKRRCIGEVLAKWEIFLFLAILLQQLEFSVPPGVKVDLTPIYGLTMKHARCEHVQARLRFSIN
Sequence of Cytochrome P450 3A4 (Homo sapiens) (P08684 whole entry, looked up): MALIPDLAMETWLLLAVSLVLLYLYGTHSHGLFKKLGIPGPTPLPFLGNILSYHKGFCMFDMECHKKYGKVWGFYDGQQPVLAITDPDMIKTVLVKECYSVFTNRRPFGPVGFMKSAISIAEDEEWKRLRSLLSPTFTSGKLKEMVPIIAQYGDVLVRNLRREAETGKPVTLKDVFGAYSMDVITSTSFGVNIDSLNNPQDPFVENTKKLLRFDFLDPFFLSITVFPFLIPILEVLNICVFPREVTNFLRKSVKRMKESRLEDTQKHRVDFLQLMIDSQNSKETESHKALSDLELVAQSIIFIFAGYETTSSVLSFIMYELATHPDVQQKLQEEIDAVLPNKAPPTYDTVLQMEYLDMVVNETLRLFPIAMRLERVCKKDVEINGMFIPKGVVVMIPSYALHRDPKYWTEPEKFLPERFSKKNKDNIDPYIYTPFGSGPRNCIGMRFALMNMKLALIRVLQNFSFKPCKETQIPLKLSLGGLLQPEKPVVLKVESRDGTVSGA

CCCCCCCC/C=C\CCCCCCCC(=O)OCCO
inactive: Potency [1] | Potency [2] | outcome [3] | Potency [6]
active: Potency [4] 52.9 µM | Potency [5] 18.8 µM | Potency [7] 13.3 µM

O=C(O)CO
inactive: Potency [8] | Potency [2] | outcome [3] | Potency [9] | Potency [10] | Potency [11] | Potency [4] | Potency [5] | Potency [12] | Potency [6]

O=C(O)/C=C/c1ccc(O)c(O)c1
inactive: Potency [1] | Potency [2] | outcome [3] | Potency [9] | Potency [10] | Potency [11] | Potency [5] | Potency [12] | Potency [6] | Potency [7]

Cc1cc(CCCOc2c(C)cc(-c3noc(C(F)(F)F)n3)cc2C)on1
active: Potency [10] 21.1 µM | Potency [4] 21.9 µM | Potency [5] 8.71 µM
inactive: Potency [1] | Potency [2] | outcome [3] | Potency [9]

O=C(/C=C/c1ccc([N+](=O)[O-])cc1)c1ccccc1
inactive: outcome [3] | Potency [6] | Potency [7]
active: Potency [1] 61.3 µM | Potency [10] 24.4 µM | Potency [4] 1.59 µM | Potency [5] 11.3 µM | Potency [12] 5.04 µM

O=C(O)c1ccc(O)cc1O
inactive: Potency [8] | Potency [2] | outcome [3] | Potency [9] | Potency [10] | Potency [11] | Potency [5] | Potency [6] | Potency [7]

CC(=O)N[C@@H](Cc1ccc(O)cc1)C(=O)O
inactive: Potency [2] | outcome [3] | Potency [9] | Potency [10] | max activation [13] -1.6% | Potency [14] | Potency [15] | Potency [11] | Potency [4] | Potency [5] | Potency [12] | Potency [6] | Potency [7]

CCOC(=O)N1CCC(Nc2ccc(Cl)cc2N)CC1
active: Potency [4] 4.36 µM | Potency [5] 8.71 µM
inactive: Potency [8] | Potency [2] | outcome [3] | Potency [10] | Potency [12] | Potency [6]

O=P(O)(O)Oc1ccccc1
inactive: Potency [8] | outcome [3] | Potency [9] | Potency [10] | Potency [4] | Potency [5] | Potency [12] | Potency [6] | Potency [7]

C1CCCCC1
inactive: Potency [8] | Potency [2] | outcome [3] | Potency [10] | Potency [11] | Potency [4] | Potency [5] | Potency [12] | Potency [6] | Potency [7]

CC(=O)Oc1cccc(O)c1
inactive: Potency [2] | outcome [3] | Potency [9] | Potency [10] | max activation [13] -5.99% | Potency [14] | Potency [15] | Potency [11] | Potency [4] | Potency [5] | Potency [6]

CCCC(=O)OC(=O)CCC
inactive: Potency [8] | Potency [2] | outcome [3] | Potency [10] | Potency [11] | Potency [4] | Potency [5] | Potency [6] | Potency [7]

O=C(O)c1cc(Cl)cc(Cl)c1O
active: Potency [5] 28.3 µM
inactive: Potency [8] | Potency [2] | outcome [3] | Potency [10] | Potency [11] | Potency [4] | Potency [6]

COC(=O)Nc1nc2ccc(C(=O)C3CC3)cc2[nH]1
inactive: Potency [8] | outcome [3] | Potency [11] | Potency [4] | Potency [6]
active: Potency [10] 8.41 µM

CC(=O)c1ccc[nH]1
inactive: Potency [8] | Potency [2] | outcome [3] | Potency [10] | Potency [11] | Potency [4] | Potency [5] | Potency [6] | Potency [7]

C=CCOC(=O)COCCC(C)C
inactive: Potency [8] | Potency [2] | outcome [3] | Potency [9] | Potency [10] | Potency [5] | Potency [12] | Potency [6]

COc1ccc(N)c([N+](=O)[O-])c1
inactive: Potency [8] | outcome [3] | Potency [6]
active: Potency [12] 8.94 µM

CC(C)c1ccc(C(=O)N=C(N)N)cc1S(C)(=O)=O
inactive: Potency [8] | Potency [2] | outcome [3] | Potency [9] | Potency [10] | Potency [4] | Potency [5] | Potency [6] | Potency [7]
active: Potency [12] 44.4 µM

CC[C@H]1OC(=O)[C@H](C)[C@@H](O[C@H]2C[C@@](C)(OC)[C@@H](O)[C@H](C)O2)[C@H](C)[C@@H](O[C@@H]2O[C@H](C)C[C@H](N(C)C)[C@H]2O)[C@](C)(O)C[C@@H](C)/C(=N\OCOCCOC)[C@H](C)[C@@H](O)[C@]1(C)O
active: Potency [2] 28.6 µM | Potency [9] 25.5 µM | Potency [7] 3.33 µM
inactive: Potency [8] | outcome [3] | max activation [13] 0.558% | Potency [14] | Potency [15] | Potency [11] | Potency [4] | Potency [5] | Potency [6]

Cc1cc([N+](=O)[O-])ccc1N
active: Potency [2] 53.8 µM | Potency [9] 33.9 µM | Potency [11] 31.3 µM | Potency [4] 35.1 µM | Potency [5] 39.4 µM | Potency [12] 3.51 µM
inactive: outcome [3] | Potency [6] | Potency [7]

O=[N+]([O-])C1(Br)COCOC1
inactive: Potency [8] | outcome [3] | Potency [9] | Potency [11]
active: Potency [2] 54.5 µM | Potency [4] 15.9 µM | Potency [5] 7.1 µM | Potency [12] 15.9 µM | Potency [6] 54.9 µM

CC(O)Cn1cnc2c1c(=O)n(C)c(=O)n2C (configuration not stated)
inactive: Potency [8] | Potency [2] | outcome [3] | Potency [9] | Potency [6]

C[C@@H]1[C@H](O)[C@@H](C)/C=C/C=C\C=C\C=C\C=C\C=C\C=C\[C@H](O[C@@H]2O[C@H](C)[C@@H](O)[C@H](N)[C@@H]2O)C[C@@H]2O[C@](O)(C[C@@H](O)C[C@@H](O)[C@H](O)CC[C@@H](O)C[C@@H](O)CC(=O)O[C@H]1C)C[C@H](O)[C@H]2C(=O)O (stereo in doubt)
active: Potency [2] 61.1 µM
inactive: Potency [8] | outcome [3] | max activation [13] 1.92% | Potency [14] | Potency [15] | Potency [11] | Potency [4] | Potency [5] | Potency [6] | Potency [7]
